# Results: the supplement of paper PMC10849652
# Of roughly 7,900 targets only a part is listed; those with a hit were picked by preference. About 0.6% of all pairs of compound and target were hits. A number with no mark means an inactive call.
# Columns and labels:
# Assay in all cases: log2 fold change, soluble protein after heating vs DMSO (PISA); higher = thermal stabilisation; K562 cells, 10 uM, 30 min; active = over 0.2 and 3.5 SD of the protein, either way, in both replicates (recomputed)
# [1] = compound: COC1=CC=C(C=C1)CN2C=CC3=C2C=C(C=C3)C(=O)NO
# Method in brief: (§1)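 Values are thermal stability changes relative to control samples and are taken from duplicates. They are stated as log2 fold changes. Before quantification by TMTpro 16plex LC-MS/MS with equalised channel sums, K562 cells at 2×10^6 cells/mL were treated with 10 μM compound for 30 min, heated in aliquots for 3 min across 48°C-58°C, pooled, extracted in PBS with 0.5% NP-40 at 4°C, and centrifuged at 21,000xg for 90 min to give the soluble supernatant.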
# filanesib = compound: CON(C)C(=O)N1N=C(c2cc(F)ccc2F)S[C@@]1(CCCN)c1ccccc1 [filanesib]
# Method in brief: as §1
# zotarolimus = compound: CO[C@H]1C[C@@H]2CC[C@@H](C)[C@@](O)(O2)C(=O)C(=O)N2CCCC[C@H]2C(=O)O[C@H]([C@H](C)C[C@@H]2CC[C@H](n3cnnn3)[C@H](OC)C2)CC(=O)[C@H](C)/C=C(\C)[C@@H](O)[C@@H](OC)C(=O)[C@H](C)C[C@H](C)/C=C/C=C/C=C/1C [zotarolimus]
# Method in brief: as §1
# idasanutlin = compound: COc1cc(C(=O)O)ccc1NC(=O)[C@@H]1N[C@@H](CC(C)(C)C)[C@](C#N)(c2ccc(Cl)cc2F)[C@H]1c1cccc(Cl)c1F [idasanutlin]
# Method in brief: as §1
# alisertib = compound: COc1cc(Nc2ncc3c(n2)-c2ccc(Cl)cc2C(c2c(F)cccc2OC)=NC3)ccc1C(=O)O [alisertib]
# Method in brief: as §1
# [2] = compound: COc1cc2nc(-c3cc(F)ccc3O)nc(N[C@@H]3CNC[C@H]3C(C)(C)O)c2cc1OC
# Method in brief: as §1
# [3] = compound: COc1cccc2cc(-c3nc([C@H]4CC[C@H](C(=O)O)CC4)n4ncnc(N)c34)[nH]c12
# Method in brief: as §1
# lapatinib = compound: CS(=O)(=O)CCNCc1ccc(-c2ccc3ncnc(Nc4ccc(OCc5cccc(F)c5)c(Cl)c4)c3c2)o1 [lapatinib]
# Method in brief: as §1
# pictilisib = compound: CS(=O)(=O)N1CCN(Cc2cc3nc(-c4cccc5[nH]ncc45)nc(N4CCOCC4)c3s2)CC1 [pictilisib]
# Method in brief: as §1
# gefitinib = compound: COc1cc2ncnc(Nc3ccc(F)c(Cl)c3)c2cc1OCCCN1CCOCC1 [gefitinib]
# Method in brief: as §1
# Sequence of UniProt Q86UD1 (Q86UD1 whole entry, looked up): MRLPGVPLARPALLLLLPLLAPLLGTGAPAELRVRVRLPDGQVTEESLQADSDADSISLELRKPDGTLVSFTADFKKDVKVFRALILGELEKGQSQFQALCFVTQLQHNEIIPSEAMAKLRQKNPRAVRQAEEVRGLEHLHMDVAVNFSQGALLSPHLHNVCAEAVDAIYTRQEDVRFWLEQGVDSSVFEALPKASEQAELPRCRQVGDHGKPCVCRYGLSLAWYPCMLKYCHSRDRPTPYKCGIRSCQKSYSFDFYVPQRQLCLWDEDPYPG
# Sequence of UniProt Q14978 (Q14978 whole entry, looked up): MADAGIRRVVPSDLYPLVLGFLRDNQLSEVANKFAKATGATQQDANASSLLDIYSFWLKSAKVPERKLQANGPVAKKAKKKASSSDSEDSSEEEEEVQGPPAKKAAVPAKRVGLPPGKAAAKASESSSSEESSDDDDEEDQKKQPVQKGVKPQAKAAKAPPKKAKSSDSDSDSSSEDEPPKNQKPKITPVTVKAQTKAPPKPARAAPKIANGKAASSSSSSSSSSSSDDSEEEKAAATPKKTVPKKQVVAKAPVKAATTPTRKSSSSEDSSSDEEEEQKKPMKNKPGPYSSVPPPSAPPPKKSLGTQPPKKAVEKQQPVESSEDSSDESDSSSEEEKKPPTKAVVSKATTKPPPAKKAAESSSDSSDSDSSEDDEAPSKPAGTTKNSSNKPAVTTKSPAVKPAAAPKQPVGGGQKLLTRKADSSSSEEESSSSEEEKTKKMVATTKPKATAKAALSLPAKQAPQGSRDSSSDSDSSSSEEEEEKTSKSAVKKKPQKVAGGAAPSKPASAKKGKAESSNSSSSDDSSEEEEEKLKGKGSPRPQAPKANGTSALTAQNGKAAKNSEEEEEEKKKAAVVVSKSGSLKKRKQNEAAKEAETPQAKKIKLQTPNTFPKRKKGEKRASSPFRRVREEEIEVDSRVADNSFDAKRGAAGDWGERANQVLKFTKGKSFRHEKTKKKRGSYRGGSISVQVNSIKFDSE
# Sequence of UniProt Q9Y5B8 (Q9Y5B8 whole entry, looked up): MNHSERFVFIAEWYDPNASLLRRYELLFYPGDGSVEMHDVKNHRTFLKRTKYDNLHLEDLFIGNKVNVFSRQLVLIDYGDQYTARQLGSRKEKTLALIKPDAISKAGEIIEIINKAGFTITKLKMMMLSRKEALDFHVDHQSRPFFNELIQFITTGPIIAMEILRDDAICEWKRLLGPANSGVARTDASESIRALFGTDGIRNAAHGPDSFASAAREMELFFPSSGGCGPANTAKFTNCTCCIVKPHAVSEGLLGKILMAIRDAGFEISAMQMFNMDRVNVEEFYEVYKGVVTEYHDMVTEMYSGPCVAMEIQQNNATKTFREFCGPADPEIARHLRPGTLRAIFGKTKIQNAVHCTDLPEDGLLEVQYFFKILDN
# Sequence of UniProt P40692 (P40692 whole entry, looked up): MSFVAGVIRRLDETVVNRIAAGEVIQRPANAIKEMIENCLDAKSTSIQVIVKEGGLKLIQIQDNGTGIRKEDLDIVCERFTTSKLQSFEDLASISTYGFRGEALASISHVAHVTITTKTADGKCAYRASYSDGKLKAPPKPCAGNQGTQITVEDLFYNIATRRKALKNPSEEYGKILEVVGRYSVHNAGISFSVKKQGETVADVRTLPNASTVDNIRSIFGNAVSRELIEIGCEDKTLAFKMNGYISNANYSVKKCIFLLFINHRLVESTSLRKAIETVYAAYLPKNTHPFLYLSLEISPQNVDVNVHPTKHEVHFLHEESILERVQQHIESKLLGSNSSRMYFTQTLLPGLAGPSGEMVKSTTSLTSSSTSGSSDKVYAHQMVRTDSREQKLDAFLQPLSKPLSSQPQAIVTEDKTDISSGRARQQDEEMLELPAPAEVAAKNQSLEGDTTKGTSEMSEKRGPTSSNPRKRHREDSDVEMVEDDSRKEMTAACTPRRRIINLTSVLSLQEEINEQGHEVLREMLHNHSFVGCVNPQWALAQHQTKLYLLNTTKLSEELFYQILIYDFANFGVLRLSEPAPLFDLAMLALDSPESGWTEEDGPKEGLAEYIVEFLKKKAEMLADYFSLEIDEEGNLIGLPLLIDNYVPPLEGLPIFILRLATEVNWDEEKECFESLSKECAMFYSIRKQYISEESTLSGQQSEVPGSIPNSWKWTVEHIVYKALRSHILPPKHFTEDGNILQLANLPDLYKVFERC
# Sequence of UniProt P52701 (P52701 whole entry, looked up): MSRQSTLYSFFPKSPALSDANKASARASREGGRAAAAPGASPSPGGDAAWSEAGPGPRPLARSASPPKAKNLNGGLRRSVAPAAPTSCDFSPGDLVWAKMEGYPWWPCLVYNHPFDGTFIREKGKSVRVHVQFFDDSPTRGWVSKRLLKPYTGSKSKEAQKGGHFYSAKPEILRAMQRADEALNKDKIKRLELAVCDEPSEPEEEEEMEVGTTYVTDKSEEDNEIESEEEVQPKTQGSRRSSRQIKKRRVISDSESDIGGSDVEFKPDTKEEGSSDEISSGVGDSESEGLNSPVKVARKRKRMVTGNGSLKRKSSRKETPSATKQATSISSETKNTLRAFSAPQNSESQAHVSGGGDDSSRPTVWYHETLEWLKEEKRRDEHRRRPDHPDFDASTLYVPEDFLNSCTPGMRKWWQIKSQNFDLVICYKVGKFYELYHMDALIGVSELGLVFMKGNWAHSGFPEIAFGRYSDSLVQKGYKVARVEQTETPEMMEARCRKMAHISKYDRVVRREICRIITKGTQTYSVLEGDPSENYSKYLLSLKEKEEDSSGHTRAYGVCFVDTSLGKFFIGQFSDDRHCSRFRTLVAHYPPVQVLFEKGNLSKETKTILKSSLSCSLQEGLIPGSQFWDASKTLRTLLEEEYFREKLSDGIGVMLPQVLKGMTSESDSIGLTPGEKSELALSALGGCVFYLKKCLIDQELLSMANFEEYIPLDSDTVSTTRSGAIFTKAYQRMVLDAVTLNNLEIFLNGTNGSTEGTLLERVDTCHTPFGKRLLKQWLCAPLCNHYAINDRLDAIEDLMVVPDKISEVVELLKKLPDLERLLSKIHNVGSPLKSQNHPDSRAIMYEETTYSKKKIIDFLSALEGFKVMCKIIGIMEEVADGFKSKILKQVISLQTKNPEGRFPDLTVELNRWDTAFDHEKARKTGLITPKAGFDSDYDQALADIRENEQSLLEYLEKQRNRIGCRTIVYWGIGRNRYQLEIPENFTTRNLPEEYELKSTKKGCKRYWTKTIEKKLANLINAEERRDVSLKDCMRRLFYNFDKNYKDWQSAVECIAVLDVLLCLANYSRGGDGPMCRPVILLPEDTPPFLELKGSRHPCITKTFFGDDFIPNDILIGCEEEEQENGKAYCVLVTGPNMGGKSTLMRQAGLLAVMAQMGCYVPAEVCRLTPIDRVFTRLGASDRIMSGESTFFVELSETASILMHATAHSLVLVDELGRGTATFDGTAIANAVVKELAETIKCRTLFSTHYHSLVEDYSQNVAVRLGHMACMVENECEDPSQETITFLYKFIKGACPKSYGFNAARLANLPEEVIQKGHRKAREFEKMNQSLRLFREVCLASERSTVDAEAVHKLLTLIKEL
# Sequence of UniProt O60890 (O60890 whole entry, looked up): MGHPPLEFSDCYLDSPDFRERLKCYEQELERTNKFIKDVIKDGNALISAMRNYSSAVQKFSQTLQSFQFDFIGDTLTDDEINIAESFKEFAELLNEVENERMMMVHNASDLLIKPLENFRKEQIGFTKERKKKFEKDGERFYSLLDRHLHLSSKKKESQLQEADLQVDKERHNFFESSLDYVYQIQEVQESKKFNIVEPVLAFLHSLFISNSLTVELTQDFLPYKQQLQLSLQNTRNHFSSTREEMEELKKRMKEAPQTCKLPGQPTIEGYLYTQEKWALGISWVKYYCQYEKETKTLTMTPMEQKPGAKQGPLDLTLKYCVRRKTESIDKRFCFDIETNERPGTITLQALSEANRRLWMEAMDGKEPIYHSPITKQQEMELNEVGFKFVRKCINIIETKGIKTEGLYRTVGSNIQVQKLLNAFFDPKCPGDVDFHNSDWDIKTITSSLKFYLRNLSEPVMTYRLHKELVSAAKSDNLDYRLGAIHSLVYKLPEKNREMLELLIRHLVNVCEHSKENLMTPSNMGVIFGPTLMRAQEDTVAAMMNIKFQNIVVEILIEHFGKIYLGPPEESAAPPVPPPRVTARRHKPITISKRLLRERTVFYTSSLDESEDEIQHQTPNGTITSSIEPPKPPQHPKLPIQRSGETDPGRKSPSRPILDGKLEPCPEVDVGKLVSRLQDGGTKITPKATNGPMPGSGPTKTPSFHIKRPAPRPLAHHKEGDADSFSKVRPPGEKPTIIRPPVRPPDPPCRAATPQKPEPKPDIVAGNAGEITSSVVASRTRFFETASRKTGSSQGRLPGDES
# Sequence of UniProt Q9UI43 (Q9UI43 whole entry, looked up): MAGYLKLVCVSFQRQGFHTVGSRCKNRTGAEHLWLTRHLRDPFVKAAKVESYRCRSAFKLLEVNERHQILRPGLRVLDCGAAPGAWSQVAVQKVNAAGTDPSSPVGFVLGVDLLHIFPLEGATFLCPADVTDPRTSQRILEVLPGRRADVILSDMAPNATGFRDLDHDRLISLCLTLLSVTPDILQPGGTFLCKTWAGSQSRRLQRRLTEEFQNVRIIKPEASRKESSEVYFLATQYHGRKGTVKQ
# Sequence of UniProt Q9H1P3 (Q9H1P3 whole entry, looked up): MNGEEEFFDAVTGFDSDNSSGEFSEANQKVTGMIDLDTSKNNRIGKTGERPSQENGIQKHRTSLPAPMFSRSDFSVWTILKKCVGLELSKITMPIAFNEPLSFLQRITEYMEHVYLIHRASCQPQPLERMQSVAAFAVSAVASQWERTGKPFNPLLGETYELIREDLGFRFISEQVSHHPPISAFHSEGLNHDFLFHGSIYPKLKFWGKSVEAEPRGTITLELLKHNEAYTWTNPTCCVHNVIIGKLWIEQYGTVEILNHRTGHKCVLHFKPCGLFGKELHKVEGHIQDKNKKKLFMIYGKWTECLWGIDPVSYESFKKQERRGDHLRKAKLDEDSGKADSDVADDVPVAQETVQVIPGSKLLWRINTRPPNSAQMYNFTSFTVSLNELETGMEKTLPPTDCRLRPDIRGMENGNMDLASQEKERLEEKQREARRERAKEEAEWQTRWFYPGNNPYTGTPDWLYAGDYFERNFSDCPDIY
Target,log2 fold change [1],log2 fold change (filanesib),log2 fold change (zotarolimus),log2 fold change (idasanutlin),log2 fold change (alisertib),log2 fold change [2],log2 fold change [3],log2 fold change (lapatinib),log2 fold change (pictilisib),log2 fold change (gefitinib)
MINK1 (UniProt Q8N4C8),-0.054,-0.003,0.014,0.013,-0.042,-0.064,0.024,0.024,-0.019,
NFATC3 (UniProt Q12968),0.039,0.056,-0.109,-0.009,0.006,-0.109,-0.002,0.015,0.086,0.048
NUP210 (UniProt Q8TEM1),-0.099,-0.08,0.002,0.019,-0.045,-0.319 (active),0.045,-0.089,-0.114,-0.053
MTHFD1 (UniProt P11586),0.048,-0.07,0.04,-0.036,-0.001,0.017,-0.015,0.014,-0.002,0.055
NME7 (UniProt Q9Y5B8),-0.1,0.124,0.058,-0.041,0.054,0.015,-0.077,-0.046,0.071,
MYH10 isoform 3 (UniProt P35580),0.092,-0.116,0.011,-0.065,-0.025,0.036,-0.007,-0.006,-0.033,-0.005
NCKAP1 isoform 2 (UniProt Q9Y2A7),0.019,-0.042,0.025,-0.035,0.067,0.008,-0.038,0.016,-0.049,-0.009
MITF (UniProt O75030),0.122,0.106,,-0.042,0.008,,0,,-0.397,-0.13
MSL1 (UniProt Q68DK7),-0.163,-0.013,,-0.113,-0.081,0.275,-0.012,-0.117,0.197,0.04
PAK1 isoform 2 (UniProt Q13153),0.178,0.04,0.003,-0.155,0.086,-0.007,-0.098,-0.015,0.183,-0.025
NCOR1 (UniProt O75376),-0.07,0.078,0.069,0.004,-0.086,0.128,0.064,-0.119,0.135,-0.018
MNAT1 (UniProt P51948),-0.025,0.073,0.011,0.021,-0.047,-0.04,0.036,0.009,-0.016,-0.039
NOLC1 isoform 2 (UniProt Q14978),0.016,0.21,0.015,0.199,-0.112,-0.093,0.104,0.052,0.056,0.041
MSH6 (UniProt P52701),0.09,-0.154,0.088,-0.003,0.75,-0.017,-0.04,0.008,-0.026,0.068
OPHN1 (UniProt O60890),-0.261,-0.004,-0.049,-0.015,-0.036,,0.04,,0.242,-0.002
NOLC1 isoform 3 (UniProt Q14978),,,-0.013,,,,,,,
NASP isoform 2 (UniProt P49321),,,,,-0.129,,-0.58,,,
PACRGL (UniProt Q8N7B6),,0.056,,,,,,,,
OVCA2 (UniProt Q8WZ82),-0.206,,,-0.023,0.102,0.201,-0.318,-0.014,-0.176,-0.143
OSBPL2 (UniProt Q9H1P3),,,0.085,,-0.019,-0.187,-0.042,1.57 (active),,
MLH1 (UniProt P40692),,,0.024,0.03,-0.171,-0.135,-0.1,0.091,0.083,
OAF (UniProt Q86UD1),,-0.017,,,-0.239,,0.539 (active),,,
MMADHC (UniProt Q9H3L0),-0.031,,0.102,-0.135,0.006,0.056,0.013,0.176,-0.114,0.305
MRM2 (UniProt Q9UI43),,,0.11,0.518 (active),,0.078,,0.108,,0.066
